In PubChem BioAssay (Tox21) one finds Potency data, which are given here for eight compounds.

A short description of test [1]: Nuclear factor erythroid 2-related factor 2/antioxidant responsive element (Nrf2/ARE) small molecule agonists: qHTS cell viability counter screen in human keratinocytes (AID 1919968; active = well fitted curve in the direction sought with a large enough effect in the repeat runs; an effect the other way counts as inactive or inconclusive; note: nearly all actives have a fitted effect of over 55% in size). The procedure, abridged:
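KeratinoSens cells (HaCaT keratinocytes stably carrying an ARE-luciferase reporter) were seeded at 1,500 cells/well and rested 5 h at 37 C/5% CO2. They were then exposed to compounds in DMSO for 23 h. Viability was read by CellTiter-Fluor fluorescence after 1 h.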

A short description of test [2]: Nuclear factor erythroid 2-related factor 2/antioxidant responsive element (Nrf2/ARE) small molecule agonists: luciferase reporter gene qHTS assay in human keratinocytes (AID 1919969). Note: nearly all actives have a fitted effect of over 35% in size.
Test [3] concerns the target Gonadotropin-releasing hormone receptor (Homo sapiens) (UniProt P30968). The test can be described thus: Human gonadotropin-releasing hormone receptor (GnRHR) small molecule agonists, calcium flux assay in GnRHR-HEK293 cells (AID 1920063). Note: nearly all actives have a fitted effect of over 35% in size. The procedure, abridged:
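HEK293 cells stably expressing human GnRHR were plated 18 h at 37 °C, loaded with calcium dye 1 h at 37 °C, then given compound in agonist mode; fluorescence (Ex/Em 480/540) read kinetically for 3 min at 1 s intervals.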

In test [4] the target is KiSS-1 receptor (Homo sapiens) (UniProt Q969F8). The test can be described thus: Human kisspeptin (KISS1R) small molecule agonists, calcium flux assay in KISS1R-HEK293 cells (AID 1920064; active = well fitted curve in the direction sought with a large enough effect in the repeat runs; an effect the other way counts as inactive or inconclusive). The procedure, abridged:
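HEK293 cells stably expressing human KISS1R were plated 18 h at 37 °C, loaded with calcium dye for 1 h at 37 °C, then given compound by pin tool. Fluorescence (Ex/Em 480/540) was read kinetically for 3 min.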

The nature of test [5]: G protein-coupled receptor (GPCR) small molecule agonists, calcium flux assay: HEK293 wild type cell line counter screen (AID 1920065). The procedure, abridged:
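Cells were plated and cultured 18 h at 37 C/5% CO2, then loaded with calcium dye for 1 h at 37 C. Compounds in DMSO were pin-transferred in agonist mode, and fluorescence (Ex/Em 480/540) was read kinetically for 3 min at 1 s intervals.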

Test [6] in a line: p53 small molecule agonists, cell-based qHTS assay with human liver microsomes: qHTS cell viability counter screen (AID 1963579). Note: nearly all actives have a fitted effect of over 45% in size. The procedure, abridged: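 Metabolic activation used human liver microsomes and NADPH, both 0.5 mg/mL final, over 16 hours at 37 C on p53RE-bla cells (4,000/well). Cytotoxicity measured by CellTiter-Glo luminescence, 30 min at room temperature.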
A short description of test [7]: p53 small molecule agonists, cell-based qHTS assay with rat liver microsomes: qHTS cell viability counter screen (AID 1963580). Note: nearly all actives have a fitted effect of over 45% in size. The essentials: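 Intracellular ATP, by CellTiter-Glo luminescence, defines viability. HCT-116 p53RE-bla cells, 4,000 per well, were compound-treated in the presence of rat liver microsomes and NADPH for 16 h at 37 C.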
Test [8] is described as follows: p53 small molecule agonists, cell-based qHTS assay: qHTS cell viability counter screen (AID 1963581). Note: nearly all actives have a fitted effect of over 45% in size. The essentials:
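p53RE-bla HCT-116 cells were exposed to compounds for 16 h at 37 C; after the beta-lactamase FRET read in the same wells, CellTiter-Glo was added and luminescence (intracellular ATP) read after 30 min at room temperature.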

Test [9] has as its target 5-hydroxytryptamine receptor 2A (Homo sapiens) (UniProt P28223). The test can be described thus: 5-hydroxytryptamine receptor 2A (HTR2A) small molecule antagonists, cell-based qHTS assay (AID 1963586). Note: nearly all actives have a fitted effect of over 45% in size. Note: potency is the fitted concentration of half-maximal effect. The procedure, abridged:
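Antagonist-mode intracellular calcium assay: DOI (4 nM) added after 5 min compound pre-incubation at room temperature to dye-loaded HTR2A-CHO cells. Fluorescence followed for 3 min, sampled every second.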

For test [10] the target is unchanged. Description: 5-hydroxytryptamine receptor 2A (HTR2A) small molecule agonists, cell-based qHTS assay (AID 1963587). Note: nearly all actives have a fitted effect of over 30% in size. The essentials:
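Kinetic calcium-flux fluorescence (2 min, 1 sec intervals) after compound addition in agonist mode. HTR2A-CHO cells were cultured 18 h, then dye-loaded 1 h at 37 C.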

The target of test [11] is Muscarinic acetylcholine receptor M1 (Homo sapiens) (UniProt P11229). The test can be described thus: Cholinergic receptor muscarinic 1 (CHRM1) small molecule antagonists, cell-based qHTS assay (AID 1963588). Note: nearly all actives have a fitted effect of over 40% in size. The essentials: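 CHRM1-CHO calcium-flux assay, antagonist mode. Cells were seeded 18 h, dye-loaded 1 h at 37 C and given compound for 5 min at RT, then acetylcholine was added at 50nM. FDSS fluorescence was read 3 min; 15 concentrations, three runs.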

Test [12] shares this target. Description: Cholinergic receptor muscarinic 1 (CHRM1) small molecule agonists, cell-based qHTS assay (AID 1963589). Note: nearly all actives have a fitted effect of over 35% in size. The procedure, abridged: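 CHO cells stably expressing human CHRM1, seeded 18 h at 37 C/5% CO2, dye-loaded 1 h at 37 C, then given compound in agonist mode; intracellular calcium fluorescence read kinetically at 1 s intervals. Fifteen concentrations, three independent runs.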

A short description of test [13]: cAMP Responsive Elements (CRE) small molecule agonists, cell-based qHTS assay (AID 1963590). The procedure, abridged: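 CRE-bla HEK 293T cells in DMEM with 10% dialyzed FBS, NEAA, pyruvate and 25 mM HEPES were plated 18 h at 37 C/5% CO2, then exposed to compounds in DMSO for 3 h before LiveBLAzer B/G FRET substrate addition.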
A short description of test [14]: cAMP Responsive Elements (CRE) small molecule antagonists, cell-based qHTS assay (AID 1963591; active = well fitted inhibition curve with a large enough effect in the signal ratio in the repeat runs, not every such curve was filed as active; the % refers to the signal ratio). The procedure, abridged:
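CRE-bla HEK293T cells were plated 18 h at 37 °C/5% CO2, pinned with compound in DMSO, then stimulated with NKH477 at 0.25 uM final for 3 h. LiveBLAzer B/G FRET substrate was added and plates incubated 2 h at room temperature.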

For test [15], the target named is D(2) dopamine receptor (Homo sapiens) (UniProt P14416). Description: Dopamine D2 receptor (DRD2) small molecule antagonists, cell-based qHTS assay (AID 1963595; active = well fitted inhibition curve with a large enough effect in the signal ratio in the repeat runs, with a control signal flat; the % refers to the signal ratio). The procedure, abridged:
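Cells were plated and grown for 24 h at 37 °C. Ro20-1724 (0.1 mM final) went in first, then compound for 10 min. NKH477 (200 nM) with quinpirole (12 nM) followed for 30 min at RT, then HTRF detection reagents for 1 h.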

In test [16] the target is Beta-2 adrenergic receptor (Homo sapiens) (UniProt P07550). Description: Adrenergic beta2 receptor (ADRB2) small molecule antagonists, cell-based qHTS assay (AID 1963592). Note: series mostly up to about 92 µM; nearly all actives have a fitted effect of over 50% in size. The essentials: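 Cells (CHO, stable ADRB2 overexpression) incubated 18-20hr at 37C; compounds added from DMSO; agonist mix (1nM isoproterenol, 100uM IBMX, 25uM Ro-20-1724) added; 0.5hr RT; d2-cAMP and anti-cAMP-cryptate added; 1hr RT; 665/615 nm read.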

Test [17] concerns the target D(2) dopamine receptor (Homo sapiens) (UniProt P14416). Description: Dopamine D2 receptor (DRD2) small molecule agonists, cell-based qHTS assay (AID 1963594). Note: nearly all actives have a fitted effect of over 35% in size. The procedure, abridged:
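cAMP accumulation in DRD2-HEK293 cells measured by HTRF after 1 h detection; compounds added 10 min before NKH477 (200nM […]) forskolin-analogue stimulation, 30 min at room temperature, with Ro20-1724 present at 0.1 mM final.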

The target in test [18] is Beta-2 adrenergic receptor (Homo sapiens) (UniProt P07550). Description: Adrenergic beta2 receptor (ADRB2) small molecule agonists, cell-based qHTS assay (AID 1963593).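 Note: CHO cells stably overexpressing human ADRB2.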 The procedure, abridged: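 CHO cells stably over-expressing ADRB2 were plated overnight at 37C, then dosed with compounds plus a stimulation mix containing 100uM IBMX and 25uM Ro-20-1724 for 0.5hr at room temperature. cAMP was measured by HTRF competition, 1hr.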

Values without a mark were called inactive. Inconclusive results are not listed. Active and inactive are the calls of the source. Unless noted, calls come from the whole dose curve.

Chain of KiSS-1 receptor (Homo sapiens) (Q969F8 whole entry, looked up): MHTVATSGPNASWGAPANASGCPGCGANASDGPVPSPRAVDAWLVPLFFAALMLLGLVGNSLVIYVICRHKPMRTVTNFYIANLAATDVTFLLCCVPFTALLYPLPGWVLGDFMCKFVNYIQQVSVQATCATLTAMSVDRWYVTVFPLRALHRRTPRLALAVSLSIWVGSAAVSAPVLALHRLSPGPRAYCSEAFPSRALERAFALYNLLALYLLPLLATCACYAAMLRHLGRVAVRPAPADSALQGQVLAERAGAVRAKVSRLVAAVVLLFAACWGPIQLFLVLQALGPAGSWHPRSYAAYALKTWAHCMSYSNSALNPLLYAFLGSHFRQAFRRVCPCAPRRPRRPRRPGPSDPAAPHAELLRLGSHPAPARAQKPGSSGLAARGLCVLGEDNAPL
Chain of Muscarinic acetylcholine receptor M1 (Homo sapiens) (P11229 whole entry, looked up): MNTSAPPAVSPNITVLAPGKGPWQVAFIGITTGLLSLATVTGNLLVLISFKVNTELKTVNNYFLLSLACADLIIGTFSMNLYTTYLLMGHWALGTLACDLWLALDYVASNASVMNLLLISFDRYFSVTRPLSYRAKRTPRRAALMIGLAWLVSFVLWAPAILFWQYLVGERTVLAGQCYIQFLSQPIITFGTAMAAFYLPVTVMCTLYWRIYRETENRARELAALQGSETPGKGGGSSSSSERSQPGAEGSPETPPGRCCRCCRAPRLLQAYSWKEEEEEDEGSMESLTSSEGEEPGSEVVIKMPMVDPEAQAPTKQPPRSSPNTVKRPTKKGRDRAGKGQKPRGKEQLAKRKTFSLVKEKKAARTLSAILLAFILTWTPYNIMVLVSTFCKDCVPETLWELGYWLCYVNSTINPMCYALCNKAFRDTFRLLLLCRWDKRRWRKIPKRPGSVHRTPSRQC
Chain of 5-hydroxytryptamine receptor 2A (Homo sapiens) (P28223 whole entry, looked up): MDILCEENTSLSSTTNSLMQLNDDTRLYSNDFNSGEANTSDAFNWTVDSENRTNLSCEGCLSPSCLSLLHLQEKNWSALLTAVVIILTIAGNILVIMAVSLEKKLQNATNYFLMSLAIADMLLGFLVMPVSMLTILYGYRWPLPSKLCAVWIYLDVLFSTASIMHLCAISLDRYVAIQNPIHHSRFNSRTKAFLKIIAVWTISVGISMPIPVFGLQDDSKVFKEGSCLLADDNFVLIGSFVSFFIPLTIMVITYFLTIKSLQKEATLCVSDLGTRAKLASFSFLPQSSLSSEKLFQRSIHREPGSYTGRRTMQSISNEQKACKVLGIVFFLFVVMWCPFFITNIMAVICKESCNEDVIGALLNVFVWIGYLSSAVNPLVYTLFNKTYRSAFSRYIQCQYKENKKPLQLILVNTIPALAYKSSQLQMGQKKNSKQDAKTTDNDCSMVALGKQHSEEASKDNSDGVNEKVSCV
Chain of Beta-2 adrenergic receptor (Homo sapiens) (P07550 whole entry, looked up): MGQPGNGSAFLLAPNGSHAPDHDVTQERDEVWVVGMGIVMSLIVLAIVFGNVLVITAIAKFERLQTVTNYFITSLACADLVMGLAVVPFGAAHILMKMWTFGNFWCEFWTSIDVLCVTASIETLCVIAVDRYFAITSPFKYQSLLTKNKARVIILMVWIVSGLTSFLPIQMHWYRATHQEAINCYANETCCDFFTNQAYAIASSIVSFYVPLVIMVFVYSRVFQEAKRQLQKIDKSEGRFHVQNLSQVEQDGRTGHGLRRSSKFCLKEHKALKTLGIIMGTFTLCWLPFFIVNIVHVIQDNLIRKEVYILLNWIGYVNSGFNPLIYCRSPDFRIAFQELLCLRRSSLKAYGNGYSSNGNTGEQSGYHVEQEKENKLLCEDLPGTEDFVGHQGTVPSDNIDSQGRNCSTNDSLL
Chain of Gonadotropin-releasing hormone receptor (Homo sapiens) (P30968 whole entry, looked up): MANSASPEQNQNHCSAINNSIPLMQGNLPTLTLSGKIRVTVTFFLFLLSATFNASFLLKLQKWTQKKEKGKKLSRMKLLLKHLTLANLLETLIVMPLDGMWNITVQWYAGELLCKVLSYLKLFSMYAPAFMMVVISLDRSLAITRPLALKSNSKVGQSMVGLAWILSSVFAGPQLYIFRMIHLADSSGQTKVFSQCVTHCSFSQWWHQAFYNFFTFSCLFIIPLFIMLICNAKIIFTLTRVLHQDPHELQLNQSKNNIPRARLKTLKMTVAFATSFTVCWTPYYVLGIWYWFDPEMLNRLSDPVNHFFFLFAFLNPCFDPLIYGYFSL
Chain of D(2) dopamine receptor (Homo sapiens) (P14416 whole entry, looked up): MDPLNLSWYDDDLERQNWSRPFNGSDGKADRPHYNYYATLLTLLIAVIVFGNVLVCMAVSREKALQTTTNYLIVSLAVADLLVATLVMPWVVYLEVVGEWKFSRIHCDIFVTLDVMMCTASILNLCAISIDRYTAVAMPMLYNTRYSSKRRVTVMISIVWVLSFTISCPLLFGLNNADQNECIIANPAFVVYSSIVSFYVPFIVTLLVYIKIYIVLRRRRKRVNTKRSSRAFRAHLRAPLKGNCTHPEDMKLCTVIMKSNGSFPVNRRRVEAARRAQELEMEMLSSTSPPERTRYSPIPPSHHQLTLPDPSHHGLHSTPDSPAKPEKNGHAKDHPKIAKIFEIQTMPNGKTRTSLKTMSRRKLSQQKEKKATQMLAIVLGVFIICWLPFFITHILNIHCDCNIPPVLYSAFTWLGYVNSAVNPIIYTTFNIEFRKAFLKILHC

Take `COc1cccc(CCc2ccccc2OCC(CN(C)C)OC(=O)CCC(=O)O)c1` (configuration not stated): the Potency result in test [1], in test [2], in [3], in test [4], in [5] and in [6] was “inactive” in each case. Also, the Potency entry in test [7], in test [8], in test [10], in [11], in [12] and in test [13] was “inactive” in each case. Further, the Potency entry in test [14] and in test [15] was “inactive” each time. For the same compound, the Potency in test [9] was 7.29 µM (active).
Take `CCCCCCCCCCCCC1CO1` (configuration not stated): the Potency entry in test [1], in test [2], in test [3], in test [4], in test [5] and in test [6] was “inactive” each time. Moreover, the Potency result in test [7], in test [8], in [9], in test [10], in [11] and in test [12] was “inactive” throughout. Also, the Potency entry in test [13], in test [14], in [16], in test [17] and in test [15] was “inactive” throughout.
As to `Cc1ccc(NC=O)c(C)c1`, the Potency entry in test [1], in test [2], in test [3], in test [4], in test [5] and in [6] was “inactive” each time. For the same compound, the Potency entry in [7], in test [8], in [9], in [10], in test [11] and in test [12] was “inactive” throughout. In addition, the Potency result in test [13], in test [16], in [18] and in test [15] was “inactive” in each case.
As for `c1cc(CCCc2ccncc2)ccn1`, the Potency result in test [1], in [2], in [3], in [4], in test [5] and in test [6] was “inactive” throughout. The Potency result in [7], in test [8], in test [9], in test [10], in [11] and in test [12] was “inactive” in each case. Also, the Potency entry in test [14], in test [16], in test [18], in test [17] and in test [15] was “inactive” each time.
Turning to `Cc1cc(C(=C2C=CC(=Nc3ccc(S(=O)(=O)O)cc3S(=O)(=O)O)C=C2)c2ccc(Nc3ccc(S(=O)(=O)O)cc3)cc2)ccc1N`, the Potency result in [1], in [2], in test [3], in [4], in test [5] and in test [6] was “inactive” throughout. In addition, the Potency result in test [7], in test [8], in test [9], in test [10], in test [11] and in test [12] was “inactive” throughout. The Potency result in test [13], in test [14], in test [18], in test [17] and in test [15] was “inactive” each time.
Take `CCCCCCC#CC(=O)OC`: the Potency result in [1], in test [2], in test [3], in [4], in test [5] and in [6] was “inactive” throughout. Moreover, the Potency result in test [7], in test [8], in test [9], in [10], in test [11] and in test [12] was “inactive” throughout. The Potency result in [13], in test [14], in test [16], in test [17] and in test [15] was “inactive” throughout.
With `COc1ccccc1OCC1CNC(=O)O1` (configuration not stated), the Potency entry in test [1], in test [2], in [3], in [4], in test [5] and in test [6] was “inactive” each time. Also, the Potency result in test [7], in test [8], in test [9], in test [10], in [11] and in test [12] was “inactive” throughout. Further, the Potency result in test [13], in [14], in test [16], in test [17] and in test [15] was “inactive” in each case.
As to `C=C(C)[C@@H]1CC=C(C)C(=O)C1`, the Potency entry in [1], in [2], in test [3], in [4], in [5] and in test [6] was “inactive” in each case. Also, the Potency result in test [7], in [8], in test [9], in test [10], in test [11] and in [12] was “inactive” each time. Besides, the Potency entry in test [13], in [16], in test [17] and in test [15] was “inactive” in each case.
